Source: the supplement of paper PMC3334620
Whole data set: some 33,000 sequences, median “E-score (-0.5 to 0.5)” near -0.016, cut for the highest 2% near 0.31. Shown is part of a subset that was picked to be rich in the highest values.

target: Cst6 (UniProt P40535); assay: PBM E-score (8-mer binding enrichment) (E-score (-0.5 to 0.5)); higher = stronger / more preferred TF binding; conditions: protein concentration: 200 nM; construct: GST-DNA-binding domain
Method in brief: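 GST-tagged yeast TFs (full-length or DNA-binding domain) were made by PURExpress in vitro transcription/translation and applied at about 100-200 nM to universal all-10-mer Agilent arrays. The arrays were made double-stranded by primer extension, on fresh or once-stripped slides. Bound protein was detected with fluorescent anti-GST, and scans were normalised with masliner. Each ungapped eight-base word, pooled with its reverse complement, received an E-score (modified Wilcoxon-Mann-Whitney statistic) from the Universal PBM Analysis Suite.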

Chain of UniProt P40535 (P40535 whole entry, the tested form may be a part): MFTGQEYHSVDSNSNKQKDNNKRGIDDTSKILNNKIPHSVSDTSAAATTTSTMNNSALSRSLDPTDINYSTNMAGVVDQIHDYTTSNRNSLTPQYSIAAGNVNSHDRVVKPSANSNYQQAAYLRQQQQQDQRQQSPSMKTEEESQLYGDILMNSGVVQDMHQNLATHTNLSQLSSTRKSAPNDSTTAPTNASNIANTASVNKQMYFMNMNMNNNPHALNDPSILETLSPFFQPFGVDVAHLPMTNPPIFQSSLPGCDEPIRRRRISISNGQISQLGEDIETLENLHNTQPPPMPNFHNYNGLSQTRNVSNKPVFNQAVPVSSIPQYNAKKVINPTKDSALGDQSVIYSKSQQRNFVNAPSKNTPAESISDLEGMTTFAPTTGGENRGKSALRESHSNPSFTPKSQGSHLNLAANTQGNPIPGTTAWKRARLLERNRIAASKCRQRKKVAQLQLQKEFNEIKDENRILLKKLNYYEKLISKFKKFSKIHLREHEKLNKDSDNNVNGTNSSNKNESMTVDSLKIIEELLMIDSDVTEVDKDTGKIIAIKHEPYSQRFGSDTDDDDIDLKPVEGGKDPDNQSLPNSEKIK

Sequence | PBM E-score
CAGTAGAG | -0.0984
AATTACGG | 0.183
CTTGACGC | 0.214
CATCCGCG | 0.151
AATATGAT | 0.233
AGTGACAT | 0.459
CATCGTAG | 0.00214
GACCGTCA | 0.137
GACGTCGA | 0.292
ATGTGACA | 0.151
CGCATACC | 0.117
CGGTCCGC | -0.198
CGATATAA | 0.225
GAACGGCA | 0.352
AATGACGC | 0.453
ATAGTGAA | -0.00864
AGAGTTTA | 0.176
GTAATGAA | 0.268
CCTTGCAA | -0.186
AGAGAAAC | 0.0803
AAGAAAGT | 0.153
AGGTTCGC | -0.315
CACCGTCA | 0.314
ATATAAAG | 0.17
AACGGCAT | 0.346

Sequence | PBM E-score
CCGTCCCC | -0.289
AATCGTCC | -0.00977
CAGACAGC | -0.185
TCGTAACA | 0.129
ACACGGCA | 0.282
ACGTAAGA | 0.448
AAGTCACA | 0.119
GACGTTAA | 0.32
CCGTATGA | 0.226
CAGCGGTA | 0.0522
GGGGAAAA | -0.101
AACACCTC | -0.0672
ATGGAGCA | 0.0798
CTTTCTGC | 0.0175
AGCAAGCG | -0.11
AAACATCA | 0.268
ACATCTGC | -0.0513
GGTACACC | -0.287
ATATTTTA | 0.233
ACATTTCC | 0.13
GCCGCCGA | 0.0801
GGAACGCA | -0.112
TACCAGAA | 0.0986
CGTCATTA | 0.477
AACAAGAA | 0.237

Sequence | PBM E-score
GATACGTA | 0.332
GCTCCGCC | -0.185
GATAGTAA | 0.14
GGCCCTCA | -0.266
AATTATTA | 0.321
CACCGCAG | -0.116
ACACGTCG | -0.0793
GGCGTCCC | -0.225
GTACCAGA | -0.199
ACGGCTTC | 0.0724
CAGATAAA | 0.051
CGACATCA | 0.411
CATAAGAA | 0.342
ATGTGACG | 0.433
CGAGCCTA | 0.011
ACGACCGT | -0.238
CGGTCATC | 0.085
ACCATCGA | -0.0265
ATCTTCTC | -0.0503
ACTAGCCC | -0.0733
GACGTCGC | 0.236
AGGAGCTG | -0.256
ACGTAAGG | 0.347
ATCATAAA | 0.195
CCATTACC | -0.00808

Sequence | PBM E-score
CTCTTAAA | 0.112
GCAGTAAC | -0.065
CTAGTCAA | -0.127
CGCGTCAC | 0.418
CAAACCTG | 0.0584
GATGACAA | 0.333
CTAAATTA | 0.262
ACGAGGAT | -0.0239
CATTACGC | 0.219
ACGGCGGC | 0.156
CAGATGAG | 0.0374
GAGATGCA | -0.071
ATCCATGG | -0.138
GCCGTCAA | 0.0714
GCACTAAC | -0.119
AGCGTCAG | 0.177
CAGGGAGA | -0.227
ACGGTCTA | -0.0035
AATGAAAT | 0.37
CAACTTCG | 0.0207
AGTGGCGC | 0.00481
AATACGTG | 0.176
CATGACTC | 0.0297
AGCGCCGA | 0.00204
ACCGGATA | -0.0988

Sequence | PBM E-score
ATTCTGCC | 0.124
AAAACGCG | 0.205
ATGGGTCC | -0.242
AGTCAACG | -0.102
GCCAACGC | -0.0319
TCGTCACA | 0.368
GAAAAGAC | 0.222
GAGCCAGC | -0.299
ATGGCGTG | 0.113
GAACCAAA | -0.0818
TTCACAAA | 0.0753
ATGTTGAA | 0.104
GTGTCACA | 0.229
ACATATTA | 0.312
GCAGCGCC | 0.0306
GTTTTAAA | 0.196
CTCATATA | -0.0189
CCTCGAAA | 0.0797
AACGGCAG | 0.134
AGAATGAC | 0.354
ATGTATGG | 0.0177
GGATATCA | -0.0151
ATTTAATA | 0.338
GCCGTGAC | 0.341
CCACTTCA | -0.197

Sequence | PBM E-score
ATTGAGCC | 0.197
CGGGCCGA | -0.167
CATTGACC | 0.149
GTCAAGCA | -0.29
AGTGAGAA | 0.149
GATTTCAA | -0.0222
AAATGGCC | -0.0934
CTGCGTCA | 0.428
GCACGTAC | -0.00487
ATAAGGGC | 0.0296
GACTGCTC | -0.26
ACGTATTG | 0.238
AGTTGACG | 0.324
AAGCTAAG | -0.252
CTCATCGC | -0.0477
ATCGTCAG | 0.131
ATTTGCTA | 0.156
CGCTTCGC | -0.0922
ATCATCGA | 0.183
CATGACAC | 0.328
TAACCACA | 0.0592
ACGTGACG | 0.451
CGTAAACA | 0.262
AGAGGTAA | -0.119
ACAAGTAA | -0.0276

Sequence | PBM E-score
ATAATCAA | 0.16
GTACGTAA | 0.449
ATGTCAGC | 0.225
GCGGTGCC | -0.0111
ATTGAAAA | 0.31
TAATTACA | 0.277
ACACGTAT | 0.238
ATGCATCA | 0.372
CTATGACA | 0.264
ATTGCCTA | -0.141
ATACCCTG | -0.0744
ACAAAAGT | 0.164
AGGGCTAG | -0.242
AGTAATGC | 0.0951
GATACGGA | 0.111
CCGTATAA | 0.225
ATCATCCC | 0.154
AGGTTCCA | -0.124
TTACGGAA | 0.178
GTACGTGA | 0.108
CGACGTCC | -0.0701
AATGCCGT | 0.418
GAAACGCA | 0.172
AGGGCGGG | -0.0957
GGCACGCA | -0.0289

Sequence | PBM E-score
TGACGCAA | 0.489
GCATTCGA | -0.00988
GTCATCGA | 0.348
CGCTGCAC | -0.0108
CTTGCGTC | 0.249
CGACGTCG | -0.0227
CATACGAA | 0.154
AGACCTAC | -0.227
CCATATAA | 0.105
ATGACATA | 0.45
ATAACGTA | 0.398
CCCTAACA | 0.127
ATGTGACC | 0.0452
GATGACTA | 0.171
CGGCCGCC | -0.0119
GAGATTAA | 0.0823
ATTCAGTA | 0.164
AAGGACGT | 0.0462
TGAGATCA | 0.344
AGCCGATA | -0.0664
AATTCGTA | 0.252
TACGTCAA | 0.484
ATCCCAGG | -0.234
CCGTCACA | 0.139
ATTACGTC | 0.485

Sequence | PBM E-score
AAGGTTGG | 0.0155
GCACCAGC | -0.176
AATGATAC | 0.316
AGTCACAG | -0.0682
ACGGCGAG | 0.18
ACAAAAAA | 0.311
TAATGACA | 0.347
CCATCACC | 0.15
AAGTAACT | 0.204
ACGGCATG | 0.126
CTGCGCTC | -0.292
CCTCCTAG | -0.121
ACGGCACT | 0.352
CGCACGGC | 0.375
ACGGTAAA | 0.129
ATACATAA | 0.258
ATATGATA | 0.296
ATTAAAAA | 0.323
CGTAATCC | 0.3
GCGACGCA | 0.0151
ATAAGAAA | 0.327
CAATATAA | 0.312
ATTTTAAA | 0.308
AGTGACGG | 0.301
AGGGTGAC | 0.345

Sequence | PBM E-score
AGTCTCAA | -0.217
CCTCATCG | 0.00595
CACGTCAA | 0.366
AGGGCCTA | -0.327
GGATCTAA | -0.0815
ACGTACCG | 0.0475
AACGTCTG | 0.0755
ACGTGACT | 0.00931
AACGCGGC | 0.261
GATAAGAA | 0.291
GAACGTTA | -0.124
AATGTCAT | 0.356
AAGATGAC | 0.345
CACCGTCG | -0.174
AGAAGTCT | -0.118
ATGCGGCC | 0.0608
CGACCTCA | 0.0422
TCGCGGCA | -0.0207
GTTCGTCA | 0.269
TCATATAA | 0.305
AGACGTAA | 0.371
GGGTCGCA | -0.144
CAGACAAG | -0.14
AAGGCACT | -0.0255
CCGGCGCA | -0.107

Sequence | PBM E-score
TACGAAAA | 0.233
AATTGTTG | 0.0795
CCGATCTC | -0.145
GCTCAATA | 0.0653
CCAGTTCG | -0.0928
GTACGTCA | 0.49
GCAGTTCA | 0.0321
ATTTCAGC | 0.00693
TACATTAA | 0.19
AAATGTCA | 0.216
CAGACAGG | -0.15
CGTCACAG | 0.424
CCTCATGC | -0.15
AATGACAG | 0.167
CCTGCACA | -0.179
AAACAAAT | 0.192
AATACGCC | 0.104
CTTAATAA | 0.155
AGACGAAA | 0.134
ATGGTGAG | 0.0691
GCGGAAAA | 0.17
CTTCACAA | -0.0895
CGGAAGCA | 0.151
TCATGACA | 0.392
CGACAGAG | -0.315

Sequence | PBM E-score
AGAATGAG | -0.0205
GTGCATCA | 0.0738
CCAAGGAG | -0.0523
ATTTGTTC | 0.332
CTGGTGTC | -0.119
GCCGCGGA | 0.0146
TGATATCA | 0.426
AGACGGCC | -0.214
CACAATCA | 0.17
AAAGGCAC | 0.189
AATGACGT | 0.495
AGCCTGAA | -0.0532
AACGCCGC | 0.361
ATGGCGTC | 0.311
ATTACGAA | 0.305
GAACGGCC | -0.183
CTGCTAAG | -0.279
CGAACCCG | -0.251
CATCATAA | 0.291
ACGCGAGG | 0.0628
CCGGTGAG | -0.116
CAGCCAAA | 0.0814
AGTATGGG | -0.162
ATCATACG | 0.308
GCGTCATA | 0.463

Sequence | PBM E-score
AGGGCAGA | -0.248
ACTTTAAT | 0.107
CACTGACC | -0.133
AGAGATCA | -0.0737
AATAAATG | 0.302
AGCTGACG | 0.359
ATATACAT | 0.16
CCTGACAC | 0.029
CACTTGGC | -0.08
CATAATAG | 0.202
CACGAAAA | 0.247
GGTCACAC | -0.0298
ATGGATAC | -0.0649
ATAATTTA | 0.304
TGACATAA | 0.477
ACGGCACG | 0.348
ATGATGCA | 0.362
ACTTGCCC | -0.215
CGTCAACA | 0.407
ACATATTG | 0.137
ACGTAACG | 0.39
GAAGTGGA | -0.16
AGTATGAT | 0.235
CAGGATGC | -0.125
GACGACGC | 0.074

Sequence | PBM E-score
ACAAAGAA | 0.247
ATGACGCC | 0.442
GGGCGGGA | -0.0359
CCGGCGTA | -0.134
ACTGACGA | 0.201
GATAATAA | 0.098
ACGTCAGT | 0.472
AGTTGACA | 0.191
GTTGGGAA | -0.0904
ACTTTTCA | 0.133
ACTTTGAA | 0.0348
ATGTGGGC | -0.068
CATCATGG | 0.249
CAGTGACA | 0.248
GAGATGAC | 0.239
ACGTCAGG | 0.413
AGGGACAT | -0.181
ACTGACGC | 0.243
AGAAATTG | 0.27
